Test results from PubChem BioAssay (NCATS).
Values joined by “and” are separate entries in the source; they are usually repeats but may differ in a detail not shown here. Identical values can stand only once. Unmarked numbers belong to inactive results. Inconclusive results are not listed. Where a call stands in place of a potency, no number is given. Some compounds were tested as several samples or in several runs, with calls that do not always agree. Active and inactive are the calls of the source. Calls follow the shape of the dose curve; as a rule, active = well fitted curve in the direction sought with a large enough effect; inconclusive = small, poorly fitted or top-dose-only effect, or another doubt; inactive = no such curve, though single readings can be large; an effect the other way counts as inactive or inconclusive.

Tests used:
[1] = test system: Zika virus NS2B-NS3 protease (linked construct); test: Primary screen NINDS Rhodamine qHTS for Zika virus inhibitors (AID 1347160); details: purified NS2B-NS3 protease, Rhodamine110 substrate fluorescence; series mostly up to 57.1 µM; also: nearly all actives have a fitted effect of over 55% in size
How it was run: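 Kinetic fluorescence (Ex 480 nm, Em 540 nm) over 15 min with 1.5 microM Rhodamine110 peptide and 25 nM linked protease.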

[2] = target: Calcium and integrin-binding protein 1 (Homo sapiens) (UniProt Q99828); test: Primary qHTS for Identification of Calcium Integrin Binding Protein 1 (CIB1) Competitor (AID 1508620); details: CIB1-GST / FITC-alphaIIb peptide fluorescence polarization; series mostly up to 114 µM;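 also: GST tagged CIB1 binding a fluorescein labelled alphaIIb integrin peptide tracer; top concentration of the series differs between compounds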
How it was run: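 CIB1-GST (1 uM final) and compound incubated 15 min at room temperature before adding FITC-alphaIIb peptide tracer (100 nM final). Competition for binding read by fluorescence polarization (ex 480, em 540) after another 15 min at room temperature.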

[3] = Primary qHTS for inhibitors of nuclear receptor binding SET domain protein 2 (NSD2) in an isogenic RCH-ACV NSD2 p.E1099K mutant (9B) (AID 1645876); details: RCH-ACV NSD2 E1099K (9B) viability, CellTiter-Glo, 72 h; series mostly up to 44.9 µM; also: nearly all actives have a fitted effect of over 70% in size; also: potency is read from the fitted curve at half-maximal effect
[4] = Primary qHTS for inhibitors of nuclear receptor binding SET domain protein 2 (NSD2) in an RCH-ACV wild type WT cells (2C) (AID 1645877); details: RCH-ACV (leukaemia line) NSD2 WT (2C) viability, CellTiter-Glo, 72 h; series mostly up to 44.9 µM; also: potency is read from the fitted curve at half-maximal effect; nearly all actives have a fitted effect of over 70% in size
[5] = target: Glutathione peroxidase 1 (Homo sapiens) (UniProt P07203); test: Primary qHTS Assay for Inhibitors of Recombinant Selenoprotein Glutathione Peroxidase 1 (GPX1) (AID 1845191); details: recombinant GPX1, GR-coupled NADPH fluorescence, 15 min; series mostly up to 48.8 µM; also: nearly all actives have a fitted effect of over 65% in size
How it was run: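 10 nM GPX1 + cpd, 30 min RT; start w/ 1 mM GSH, 0.5 mM cumene hydroperoxide, 0.5 mM NADPH, 100 nM GR, 0.01% BSA; buffer 50 mM Tris-HCl pH 7.5, 2 mM EDTA, 150 mM NaCl; Fl 340/450, 0 & 15 min.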

[6] = target: Phospholipid hydroperoxide glutathione peroxidase GPX4 (Homo sapiens) (UniProt P36969); test: Primary qHTS Assay for Inhibitors of Recombinant Selenoprotein Glutathione Peroxidase 4 (GPX4) (AID 1845192); details: recombinant GPX4, GR-coupled NADPH fluorescence, 15 min; series mostly up to 50 µM; also: nearly all actives have a fitted effect of over 65% in size
How it was run: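 NADPH consumption, followed by fluorescence at 340/450 nm between 0 and 15 min, reports GPX4 activity via coupled glutathione reductase (100 nM). Enzyme 200 nM was pre-exposed to compound 30 min; 0.5 mM cumene hydroperoxide and 1 mM GSH served as substrates.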

[7] = Primary fluorescence-based thiol-reactive (MSTI) qHTS assay for identification of artifact compounds. (AID 1845221); details: MSTI thiol-reactivity probe, 1 h; series mostly up to 53.8 µM; also: nearly all actives have a fitted effect of over 65% in size; also: potency is read from the fitted curve at half-maximal effect
How it was run: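 One-hour, room-temperature, dark incubation of compound with 4 uM MSTI in PBS (pH 7.4, 2% DMSO) precedes a fluorescence read at 525 nm excitation, 598 nm emission; Hill-equation fitting yields concentration-response values.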

[8] = test system: Nanoluciferase (engineered Oplophorus gracilirostris luciferase); test: Primary Nanoluciferase (NLuc) qHTS assay for identification of artifact compounds. (AID 1845222); details: NLuc-conditioned medium, Nano-Glo luminescence, 5 min; series mostly up to 54.1 µM;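 also: NLuc secreted into diluted conditioned medium of S16 cells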
How it was run: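 NLuc from S16 cell medium (1:55) plus test compounds, 15 min, room temperature. Luminescence after Nano-Glo (1:100) addition, 5 min.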

CASKI = test: Primary qHTS to identify gynecologic anti-cancer compounds using libraries of approved drugs and bioactive compounds (AID 1345084); details: Gynecologic cancer cell panel viability, ATPlite luminescence, 48 h; series mostly up to 57.5 µM; also: nearly all actives have a fitted effect of over 55% in size; also: potency is read from the fitted curve at half-maximal effect
How it was run: (§1)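 In this quantitative HTS, cell killing is estimated from loss of ATP-dependent luciferase light. Cells see five compound concentrations over a 48 h exposure.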

JEG-3 = test: as above; details: Gynecologic cancer cell panel viability, ATPlite luminescence, 48 h; series mostly up to 57.5 µM
How it was run: as §1

Tov-21-G = test: as above; details: Gynecologic cancer cell panel viability, ATPlite luminescence, 48 h; series mostly up to 57.5 µM
How it was run: as §1

Tov112D = test: as above; details: Gynecologic cancer cell panel viability, ATPlite luminescence, 48 h; series mostly up to 57.5 µM
How it was run: as §1

[9] = target: Luciferin 4-monooxygenase (Photinus pyralis) (UniProt P08659); test: Primary firefly luciferase (FLuc) qHTS assay for identification of artifact compounds. (AID 1845220); details: purified firefly luciferase, luminescence, 5 min; series mostly up to 54.1 µM; also: nearly all actives have a fitted effect of over 60% in size; also: potency is read from the fitted curve at half-maximal effect
How it was run: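 FLuc 10 nM; luciferin 10 uM; ATP 10 uM; Tris-acetate pH 7.6, Mg-acetate 10 mM; 15 min RT preincubation; 5 min reaction; luminescence.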

C33A = test: Primary qHTS to identify gynecologic anti-cancer compounds using libraries of approved drugs and bioactive compounds (AID 1345084); details: Gynecologic cancer cell panel viability, ATPlite luminescence, 48 h; series mostly up to 57.5 µM; also: nearly all actives have a fitted effect of over 55% in size; also: potency is read from the fitted curve at half-maximal effect
How it was run: as §1

Es-2 = test: as above; details: Gynecologic cancer cell panel viability, ATPlite luminescence, 48 h; series mostly up to 57.5 µM
How it was run: as §1

HeLa = test: as above; details: Gynecologic cancer cell panel viability, ATPlite luminescence, 48 h; series mostly up to 57.5 µM
How it was run: as §1

Hek293T = test: as above; details: Gynecologic cancer cell panel viability, ATPlite luminescence, 48 h, control line for the selectivity index; series mostly up to 57.5 µM
How it was run: as §1

OV90 = test: as above; details: Gynecologic cancer cell panel viability, ATPlite luminescence, 48 h; series mostly up to 57.5 µM
How it was run: as §1

PA-1 = test: as above; details: Gynecologic cancer cell panel viability, ATPlite luminescence, 48 h; series mostly up to 57.5 µM
How it was run: as §1

[10] = test system: Zika virus NS2B-NS3 protease (unlinked complex); test: Primary screen GU Rhodamine qHTS for Zika virus inhibitors: Unlinked NS2B-NS3 protease assay (AID 1347159); details: Recombinant ZIKV NS2B-NS3 protease, Rhodamine110 substrate fluorescence; series mostly up to 107 µM; also: nearly all actives have a fitted effect of over 60% in size
How it was run: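 A qHTS format was used, with compound concentrations ranging up to 114 microM. Each compound was preincubated with 25 nM NS2B-NS3 protease, and the substrate was then added at 1.5 microM. Curves were fitted with a 4-parameter Hill model.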

Phospholipid hydroperoxide glutathione peroxidase GPX4 (Homo sapiens), sequence (P36969 whole entry, looked up): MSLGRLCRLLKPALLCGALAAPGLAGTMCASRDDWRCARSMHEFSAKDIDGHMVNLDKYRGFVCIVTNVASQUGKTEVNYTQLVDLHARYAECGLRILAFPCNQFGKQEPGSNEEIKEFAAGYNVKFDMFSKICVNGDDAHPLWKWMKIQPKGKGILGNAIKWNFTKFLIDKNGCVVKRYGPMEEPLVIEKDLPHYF
Calcium and integrin-binding protein 1 (Homo sapiens), sequence (Q99828 whole entry, looked up): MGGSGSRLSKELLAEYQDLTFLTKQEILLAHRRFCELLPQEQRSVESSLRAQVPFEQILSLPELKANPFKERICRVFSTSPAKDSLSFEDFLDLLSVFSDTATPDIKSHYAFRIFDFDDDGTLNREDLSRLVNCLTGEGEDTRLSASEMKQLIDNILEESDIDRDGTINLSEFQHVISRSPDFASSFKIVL
Glutathione peroxidase 1 (Homo sapiens), sequence (P07203 whole entry, looked up): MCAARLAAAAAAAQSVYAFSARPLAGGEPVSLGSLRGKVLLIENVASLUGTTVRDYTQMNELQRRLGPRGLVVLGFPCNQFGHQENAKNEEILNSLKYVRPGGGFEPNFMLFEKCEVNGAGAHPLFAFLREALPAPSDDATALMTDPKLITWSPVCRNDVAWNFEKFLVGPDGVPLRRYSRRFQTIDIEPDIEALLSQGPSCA

For `COc1ccc(CNC(=O)Nc2ncc([N+](=O)[O-])s2)cc1`, the Potency [1] was “inactive”, the outcome [2] was “inactive” and the Potency [3] was 18.6 µM (active). The Potency [4] was 18.6 µM (active), the Potency [5] was “inactive” and the Potency [6] was “inactive”. For the same compound, the Potency [7] was 2.67 µM (active), the Potency [8] was “inactive” and the Potency (CASKI) was “inactive”. For the same compound, the Potency (JEG-3) was “inactive”, the Potency (Tov-21-G) was “inactive” and the Potency (Tov112D) was “inactive”.
In the case of `CC(C)(C)c1ccc(CNC(=S)NCc2ccc(NS(C)(=O)=O)c(F)c2)cc1`, the Potency [1] is reported as “inactive”, the outcome [2] is reported as “inactive” and the Potency [3] is reported as 20.5 µM (active). The Potency [4] was 12.9 µM (active), the Potency [6] was “inactive” and the Potency [9] was “inactive”. For the same compound, the Potency [7] was “inactive”, the Potency [8] was “inactive” and the Potency (C33A) was “inactive”. The Potency (CASKI) was “inactive”, the Potency (Es-2) was “inactive” and the Potency (HeLa) was “inactive”. For the same compound, the Potency (Hek293T) was “inactive”, the Potency (OV90) was “inactive” and the Potency (PA-1) was “inactive”. For the same compound, the Potency (Tov-21-G) was “inactive” and the Potency (Tov112D) was “inactive”.
In the case of `CC1CCC(n2c3cnccc3c3cnc(Nc4ccc5c(n4)CCN(C(=O)CO)C5)nc32)CC1` (stereo unspecified), the Potency [10] is reported as “inactive”, the Potency [1] is reported as “inactive” and the outcome [2] is reported as “inactive”. The Potency [3] was 2.59 µM (active), the activity change, negative = viability loss [3] was -24.3% [at 9.23 µM] and the Potency [4] was 2.31 µM (active). The Potency [5] was “inactive”, the Potency [6] was “inactive” and the Potency [9] was “inactive”. The Potency [7] was “inactive”, the Potency [8] was “inactive” and the Potency (C33A) was “inactive”. The Potency (CASKI) was “inactive”, the Potency (Es-2) was “inactive” and the Potency (HeLa) was “inactive”. For the same compound, the Potency (Hek293T) was “inactive”, the Potency (JEG-3) was “inactive” and the Potency (OV90) was “inactive”. For the same compound, the Potency (Tov-21-G) was “inactive” and the Potency (Tov112D) was “inactive”.
In the case of `Oc1ccc(Nc2nc(-c3ccc(Cl)cc3)cs2)cc1`, the Potency [10] is reported as “inactive”, the Potency [1] is reported as “inactive” and the outcome [2] is reported as “inactive”. The Potency [3] was 6.61 µM (active), the Potency [4] was 6.61 µM (active) and the Potency [5] was “inactive”. For the same compound, the Potency [9] was 4.78 µM (active), the Potency [7] was 1.5 µM (active) and the Potency [8] was “inactive”. The Potency (CASKI) was “inactive”, the Potency (Es-2) was “inactive” and the Potency (Hek293T) was “inactive”. For the same compound, the Potency (JEG-3) was “inactive”, the Potency (OV90) was “inactive” and the Potency (Tov-21-G) was “inactive”.
For `CCCCn1ccc(N2CCC(c3ccccc3)CC2)c(Cl)c1=O`, the Potency [1] was “inactive”, the outcome [2] was “inactive” and the Potency [3] was 23 µM (active). The Potency [4] was 18.3 µM (active), the Potency [5] was “inactive” and the Potency [6] was “inactive”. For the same compound, the Potency [7] was “inactive”, the Potency [8] was “inactive” and the Potency (Es-2) was 28.2 µM (active). The Potency (Hek293T) was 31.6 µM (active), the Potency (PA-1) was 25.1 µM (active) and the Potency (Tov-21-G) was 28.2 µM (active).
For `CCN(CCCOc1ccc2c(Nc3cc(CC(=O)Nc4cccc(F)c4)[nH]n3)ncnc2c1)CCOP(=O)(O)O`, the Potency [1] was “inactive”, the outcome [2] was “inactive” and the Potency [3] was 5.9 µM (active). The Potency [4] was 32.5 nM (active) and 37.2 nM (active), the Potency [5] was “inactive” and the Potency [6] was “inactive”. The Potency [9] was “inactive”, the Potency [7] was “inactive” and the Potency (C33A) was “inactive”. The Potency (Es-2) was “inactive”, the Potency (HeLa) was “inactive” and the Potency (Hek293T) was “inactive”. The Potency (JEG-3) was “inactive” and the Potency (OV90) was “inactive”.
With `CC(=O)c1c(OCCN2CCCCC2)c(OCCC(C)c2ccc(F)cc2)c2oc(C)nc2c1C` (stereo unspecified) the Potency [10] was “inactive”, the Potency [1] was “inactive” and the outcome [2] was “inactive”. The Potency [5] was “inactive”, the Potency [6] was “inactive” and the Potency [9] was “inactive”. For the same compound, the Potency [7] was “inactive”, the Potency [8] was “inactive” and the Potency (C33A) was “inactive”. The Potency (CASKI) was “inactive”, the Potency (Es-2) was “inactive” and the Potency (HeLa) was “inactive”. For the same compound, the Potency (JEG-3) was “inactive”, the Potency (OV90) was “inactive” and the Potency (Tov-21-G) was “inactive”. The Potency (Tov112D) was “inactive”.
